The text below walks through data of PubChem BioAssay (Tox21).

Several values for one entry are separate records, joined by “and”; a condition that tells them apart may be missing. Equal entries are not always repeated. Results filed as inconclusive are left out. The source holds several records for some structures; these can differ, active in one and inactive in another. Activity calls are given as the source filed them. Unless noted, calls follow the shape of the dose curve; as a rule, active = well fitted curve in the direction sought with a large enough effect in the repeat runs; inconclusive = weak or mixed curves; inactive = no such curve, though single readings can be large; an effect the other way counts as inactive or inconclusive.

Experiment [1] is described as follows: qHTS assay to identify small molecule antagonists of the androgen receptor (AR) signaling pathway using the MDA cell line in the presence of 0.5 nM R1881 - cell viability counter screen (AID 1259242). Also: nearly all actives have a fitted effect of over 45% in size. Also: potency is read from the fitted curve at half-maximal effect. In outline:
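Counter screen for cytotoxicity run in the same wells as the AR antagonist reporter screen: MDA-kb2 cells were treated 16 hr with test compounds and 0.5 nM R1881, then live-cell protease activity was measured by fluorescence.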
For orientation: In qHTS, concentration-response curves come from the screen itself.

In experiment [2] the target is Estrogen receptor (Homo sapiens) (UniProt P03372). Description: qHTS assay to identify small molecule antagonists of the estrogen receptor alpha (ER-alpha) signaling pathway using the BG1 cell line in the presence of 0.1 nM 17-beta-estradiol (AID 1259244). Also: nearly all actives have a fitted effect of over 50% in size. Also: potency is read from the fitted curve at half-maximal effect. In outline:
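Cells: VM7Luc4E2, endogenous ER-alpha, 4x ERE-luc stable. Pre-culture 5 d, phenol red-free, charcoal-stripped FBS. Plated 24 h, compound + E2 0.1 nM final, 22 h 37C/5% CO2. Readout ONE-Glo luminescence.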

A short description of experiment [3]: qHTS assay to identify small molecule HDAC inhibitors (AID 1259364). Also: nearly all actives have a fitted effect of over 45% in size. Also: potency is read from the fitted curve at half-maximal effect. In outline: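 Luminescence from a cell-permeant luminogenic class I/II HDAC substrate reports endogenous deacetylase activity in intact HCT-116 cells treated with compounds for 2 h.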
Experiment [4] in a line: qHTS assay to identify small molecule HDAC inhibitors - cell viability counter screen (AID 1259365). Also: series mostly up to about 92 µM; nearly all actives have a fitted effect of over 50% in size. The gist of the method: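 HCT-116 wild-type, overnight attachment; 2hr drug exposure, 37C; CellTiter-Glo luminescent ATP readout after 30min RT.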
The nature of experiment [5]: qHTS assay to identify small molecule agonists of the sonic hedgehog signaling (Shh) pathway - cell viability counter screen (AID 1259366). Also: nearly all actives have a fitted effect of over 50% in size. Also: potency is read from the fitted curve at half-maximal effect. The gist of the method:
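Compounds in DMSO were pin-transferred onto 3T3 Gli1-Luc cells that had settled 4hr; plates then stood 24hr at 37C and 5% CO2. One hour before the end, CellTiter-Fluor was added and fluorescence recorded.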

A short description of experiment [6]: qHTS assay to identify small molecule antagonists of the sonic hedgehog signaling (Shh) pathway - cell viability counter screen (AID 1259367). Also: nearly all actives have a fitted effect of over 55% in size. Also: potency is read from the fitted curve at half-maximal effect. The gist of the method:
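After a 4 hr settling period, 3T3 Gli1-Luc cells were treated with DMSO-dissolved chemicals and conditioned medium, kept 24 hr at 37C in 5% CO2, and assayed for viability by CellTiter-Fluor fluorescence following 1 hr reagent incubation.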

The nature of experiment [7]: qHTS assay to identify small molecule agonists of the sonic hedgehog signaling (Shh) pathway (AID 1259368; calls by dose curve; also: nearly all actives have a fitted effect of over 15% in size; also: potency is read from the fitted curve at half-maximal effect). The gist of the method:
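3T3Gli1-Luc (NIH/3T3 clone, stable Gli1-Luc); 4 hr pre-incubation, then cpd in DMSO 24 hr, 37 C/5% CO2; luciferase reagent 30 min RT; luminescence.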

The nature of experiment [8]: qHTS assay to identify small molecule antagonists of the sonic hedgehog signaling (Shh) pathway (AID 1259369; calls by dose curve; also: nearly all actives have a fitted effect of over 45% in size; also: potency is read from the fitted curve at half-maximal effect). The gist of the method:
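3T3Gli1-Luc, conditioned-medium-stimulated, 24hr cpd, 37C/5% CO2; Gli1-driven firefly Luc luminescence after 30min RT with luciferase reagent. Cells plated 4hr before cpd.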

Experiment [9] in a line: qHTS assay to identify small molecule phospholipidosis (PLD) inducers (AID 1259344; active = well fitted curve in the direction sought with a large enough effect; an effect the other way counts as inactive or inconclusive; also: potency is read from the fitted curve at half-maximal effect). The gist of the method: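 HepG2 cells grown on collagen I take up LipidTOX Red while exposed to compound for 24 h; after fixation they are imaged at 20x and pit metrics are extracted.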
% is scaled to controls: 0 for no effect and ±100 for the full control effect.

Sequence of Estrogen receptor (Homo sapiens) (P03372 whole entry, looked up): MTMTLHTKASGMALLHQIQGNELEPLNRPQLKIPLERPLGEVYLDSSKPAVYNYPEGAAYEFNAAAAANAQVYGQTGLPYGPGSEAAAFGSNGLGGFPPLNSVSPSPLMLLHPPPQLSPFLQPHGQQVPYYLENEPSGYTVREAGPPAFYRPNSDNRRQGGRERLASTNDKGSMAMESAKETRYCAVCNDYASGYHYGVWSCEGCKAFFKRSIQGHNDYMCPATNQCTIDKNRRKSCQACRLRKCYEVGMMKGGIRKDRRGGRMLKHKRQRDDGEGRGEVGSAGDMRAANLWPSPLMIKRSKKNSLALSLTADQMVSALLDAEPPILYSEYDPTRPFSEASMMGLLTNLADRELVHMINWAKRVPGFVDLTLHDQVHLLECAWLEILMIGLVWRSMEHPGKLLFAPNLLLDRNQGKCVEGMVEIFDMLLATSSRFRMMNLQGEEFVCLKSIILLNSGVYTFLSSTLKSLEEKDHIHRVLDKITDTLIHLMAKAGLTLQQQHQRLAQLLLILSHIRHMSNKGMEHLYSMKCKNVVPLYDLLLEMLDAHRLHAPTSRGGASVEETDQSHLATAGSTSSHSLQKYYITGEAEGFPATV

For `c1ccc2sc(SSN3CCOCC3)nc2c1`, the Potency result in experiment [1], in experiment [2], in experiment [3] and in [7] was “inactive” each time. Also, in [4], the compound was classed as inactive. The Potency is 48.5 µM (active) in experiment [5], 54.4 µM (active) in experiment [6] and 9.67 µM (active) in [8].

In the case of `C[C@]12CCC(=O)C=C1CC[C@@H]1[C@@H]2C(=O)C[C@@]2(C)[C@H]1CC[C@]2(O)C(=O)CO`, the Potency entry in [1], in [2], in experiment [9], in experiment [3], in [6] and in experiment [7] was “inactive” throughout. In [8], the Potency is 54.5 µM (active) and inactive.

`CCCCC(CC)COCC1CO1` (stereo unspecified): the Potency result in [1], in [2], in experiment [3], in experiment [5], in experiment [6] and in [7] was “inactive” in each case. Further, the Potency result in experiment [8] was “inactive”. Moreover, the compound was called inactive in [4].

For `CC(C)OC=O`, the Potency entry in [1], in experiment [2], in [3], in experiment [5], in experiment [6] and in experiment [7] was “inactive” each time. For the same compound, the Potency in [8] is 32.6 µM (active) and inactive.

As to `Nc1ccccc1N`, the Potency entry in [1], in experiment [9] and in experiment [6] was “inactive” each time. Further, the Potency entry in experiment [2] was “inactive and 54.5 µM (active)”; in experiment [3] it was 19.8 µM (active); in experiment [7], 788 nM (active) and 13.7 µM (active); in experiment [8], “inactive and 30.6 µM (active)”.

As to `CCCCOCCOCCO`, the Potency entry in experiment [1], in experiment [2], in [3], in [5], in [6] and in experiment [7] was “inactive” in each case. The Potency entry in [8] is “inactive”. For the same compound, the compound was classed as inactive in experiment [4].

For `CNCCCC12CCC(c3ccccc31)c1ccccc12`, the Potency is 54.5 µM (active) and inactive in experiment [1]; 61.1 µM (active) and inactive in experiment [2]; 7.94 µM (active) in experiment [9]; 30.6 µM (active) in experiment [5]; 54.5 µM (active) and inactive in [6]; 5.45 µM (active) in experiment [8]. In addition, the Potency entry in experiment [3] and in experiment [7] was “inactive” in each case.

Regarding `CC(=O)CC/C=C(\C)CCC=C(C)C`, the Potency entry in [1], in experiment [2], in experiment [3], in experiment [5], in experiment [6] and in experiment [7] was “inactive” in each case. Also, the Potency result in [8] was “inactive”. For the same compound, in [4], the call was inactive.

For the compound `Nc1ccc(Cl)cc1Cl`, the Potency result in experiment [1], in [2], in [3], in experiment [5], in [6] and in [7] was “inactive” each time. Also, the Potency entry in experiment [8] is “inactive”. The result in [4] was inactive.

On to `c1ccncc1`, for which the Potency result in experiment [1], in experiment [2], in experiment [3], in [5], in experiment [6] and in experiment [7] was “inactive” in each case. For the same compound, in experiment [8], the Potency entry is “inactive”.

In the case of `Cc1c(OCC(F)(F)F)ccnc1CS(=O)c1nc2ccccc2[nH]1` (stereo unspecified), the Potency result in [1], in experiment [9], in experiment [3], in [5], in [6] and in experiment [7] was “inactive” in each case. In addition, in [8], the Potency entry was “inactive”. For the same compound, the compound was classed as inactive in experiment [4].

Take `O=C1OC2(c3cc(Br)c(O)c(Br)c3Oc3c2cc(Br)c(O)c3Br)c2c(Cl)c(Cl)c(Cl)c(Cl)c21`: the Potency in experiment [1] is 6.12 µM (active) and 18.6 µM (active); in experiment [5] it was 9.7 µM (active) and 16.6 µM (active); in experiment [6], 3.86 µM (active) and 14.8 µM (active). For the same compound, the Potency result in experiment [3], in [7] and in experiment [8] was “inactive” throughout.

For `COc1c(Cl)c(Cl)c(Cl)c(Cl)c1Cl`, the Potency entry in experiment [1], in [3], in experiment [5], in [6], in experiment [7] and in experiment [8] was “inactive” in each case.

With `Cc1cc2nc3c(=O)[nH]c(=O)nc-3n(C[C@H](O)[C@H](O)[C@H](O)CO)c2cc1C`, the Potency entry in experiment [9], in [3], in experiment [7] and in experiment [8] was “inactive” in each case. Also, the compound was classed as inactive in experiment [4].

Turning to `COc1cccc2c1C(=O)c1c(O)c3c(c(O)c1C2=O)C[C@@](O)(C(=O)CO)C[C@@H]3O[C@H]1C[C@H](N)[C@H](O)[C@H](C)O1`, the Potency result in [2], in experiment [9] and in experiment [7] was “inactive” in each case. Besides, the Potency result in experiment [3] was “inactive and 11.9 µM (active)”; in [5], 967 nM (active) and 9.44 µM (active); in experiment [6] it was 967 nM (active) and 6.68 µM (active); in experiment [8], 38.5 nM (active) and 531 nM (active). Further, the outcome in experiment [4] was inactive.

Take `O=P(O)(O)O`: the Potency entry in [1], in experiment [9], in experiment [3], in experiment [5], in [6] and in [7] was “inactive” in each case. For the same compound, the Potency result in [8] was “inactive”. Besides, the compound was called inactive in experiment [4].

Take `CCCCC/C=C/C=C/C=O`: the Potency entry in experiment [1], in experiment [3], in [5], in experiment [6] and in experiment [7] was “inactive” in each case. Moreover, the compound was called inactive in experiment [4]. Moreover, in experiment [8], the Potency result is “inactive and 34.4 µM (active)”.

As for `O=C1c2cccc(O)c2C(=O)c2c(O)cccc21`, the Potency entry in experiment [1], in [9], in experiment [5], in experiment [6], in [7] and in experiment [8] was “inactive” in each case.

For `CC(C)CC(C)(O)C#CC(C)(O)CC(C)C` (stereo unspecified), the Potency entry in experiment [1], in experiment [3] and in [7] was “inactive” in each case. Besides, the Potency in experiment [5] was 13.4 µM (active) and inactive; in [6] it was 30 µM (active) and inactive; in experiment [8], 9.49 µM (active) and inactive.

With `Cc1ccc(C(=O)c2cc(O)c(O)c([N+](=O)[O-])c2)cc1`, the Potency in experiment [1] is 54.5 µM (active); in [6], 54.5 µM (active) and inactive; in experiment [8], 24.3 µM (active). The PLD induction in experiment [9] is 0.47% [at 7.66 µM] (inactive). Further, the Potency result in experiment [3], in [5] and in experiment [7] was “inactive” each time. The result in experiment [4] was inactive.

For the compound `Cc1ncc[nH]1`, the Potency result in [1], in experiment [9], in experiment [3], in experiment [5], in experiment [6] and in experiment [7] was “inactive” each time. For the same compound, in [8], the Potency entry was “inactive”.

With `NC=O`, the Potency entry in experiment [1], in experiment [3], in [5], in experiment [6], in experiment [7] and in [8] was “inactive” in each case. Moreover, the result in [4] was inactive.

In the case of `CC(C)=CCC/C(C)=C\CO`, the Potency entry in [1], in experiment [3], in [5], in [6], in [7] and in experiment [8] was “inactive” throughout.

On to `CN(C)c1nc(N(C)C)nc(N(C)C)n1`, for which the Potency entry in [1], in experiment [9], in experiment [3], in [5], in [6] and in [7] was “inactive” throughout. In addition, the Potency result in experiment [8] is “inactive”.

On to `CCC(C)c1ccccc1O` (stereo unspecified), for which the Potency result in experiment [1], in experiment [3], in [5], in [6], in experiment [7] and in experiment [8] was “inactive” in each case. Besides, the compound was called inactive in [4].

With `C[Si](C)(C)O[Si](C)(C)C`, the Potency entry in [1], in experiment [9], in experiment [3], in [5], in experiment [6] and in [7] was “inactive” throughout. Further, in [8], the Potency entry was “inactive”. Further, in [4], the outcome was inactive.
